Assay outcomes deposited in PubChem by National Center for Advancing Translational Sciences (NCATS).
HCV inh: inhibitors of hepatitis C virus infection. Huh7.5.1 HCVcc-Cre infection, luciferase reporter, 44 h. hit rate 3.4% among 340,000. Potency, µM (series often up to 41.8 µM), for inactives: at the top dose activity change, negative = inhibition, actives largely listed as inhibitors. AID 651820; also: potency is read from the fitted curve at half-maximal effect
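Compounds are dispensed onto cells plated 4 h earlier at 1,000 per well, with HCVcc-Cre virus (about 0.5 moi) added next. Following 44 h of culture, luminescent signal is measured for 15 sec after 15 min with substrate at room temperature.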
Vaccinia Venus: inhibitors of vaccinia virus (Venus reporter); Vaccinia virus Venus reporter expression, fluorescence; Potency, µM (series often up to 36.5 µM), without a hit: at the highest dose activity change, negative = inhibition, usual class: inhibitors; hit rate 0.46% among 330,000; calls by dose curve; tested in A549 cells; also: potency is read from the fitted curve at half-maximal effect; nearly all actives have a fitted effect of over 30% in size
VACV mCherry inh: vaccinia inhibition (mCherry reporter) | Potency, µM (series often up to 36.5 µM), for inactives: at the top dose activity change, negative = inhibition, usual class: inhibitors | hit rate 0.63% among 310,000 | Vaccinia virus mCherry reporter infection, fluorescence; calls by dose curve; tested in A549 cells; also: potency is read from the fitted curve at half-maximal effect; nearly all actives have a fitted effect of over 35% in size
FMDV inh: foot and mouth disease virus antiviral activity; Potency, µM (top dose mostly 57.9 µM), for the others: top-dose activity change, negative = inhibition, hits mostly inhibitors; FMDV antiviral cell-based qHTS; AID 1159524; hit rate 1.2% among 410,000; calls by dose curve; tested in HEK293T cells; also: read-out not given here; potency is read from the fitted curve at half-maximal effect; nearly all actives have a fitted effect of over 45% in size
FBPA Giardia inh: Giardia lamblia aldolase inhibition | hit rate 0.71% among 290,000 | A8B2U2 | Potency, µM (doses to about 59.6 µM), without a hit: at the highest dose activity, negative = inhibition, usual class: inhibitors | purified Giardia FBPA; also: potency is read from the fitted curve at half-maximal effect; nearly all actives have a fitted effect of over 55% in size
Target sequence (A8B2U2 whole entry, looked up): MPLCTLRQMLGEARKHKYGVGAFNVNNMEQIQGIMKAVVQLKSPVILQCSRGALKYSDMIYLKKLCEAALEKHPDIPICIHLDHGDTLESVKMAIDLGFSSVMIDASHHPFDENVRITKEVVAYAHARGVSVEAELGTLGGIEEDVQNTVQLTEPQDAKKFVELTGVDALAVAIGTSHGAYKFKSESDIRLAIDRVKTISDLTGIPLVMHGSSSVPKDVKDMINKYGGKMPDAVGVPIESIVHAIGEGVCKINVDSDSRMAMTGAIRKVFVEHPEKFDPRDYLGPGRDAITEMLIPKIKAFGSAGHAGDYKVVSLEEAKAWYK
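Giardia FBPA (40 nM reagent) was preincubated 10 min at RT with compound (up to 57.5 uM final), then substrate plus GAPDH/TPI/NAD/arsenate coupling system with diaphorase/resazurin was added; resorufin fluorescence (525/598 nm) was read after 20 min.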
HCMV inh: inhibitors of human cytomegalovirus; HFF cells, HCMV-luciferase reporter, 72 h; hits give low values; activity change, negative = inhibition, % at 57.5 µM; hit rate 4.5% among 410,000; in the data active = activity change below about -60%; inconclusive = no clear call, values can overlap the other calls; inactive = above about -39%
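Compounds were evaluated in HFFs infected with an HCMV luciferase reporter virus (MOI 1 PFU/cell). Luciferase in lysates collected 72 h post infection served as the replication measure.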
* hit, by the source's call; i = inactive; ? = inconclusive; . = no result shown; [ ] = dose if it differs, or a comment. The list is not random: actives were taken first. Their share in the collection is about 7.5%. Unless noted, calls follow the shape of the dose curve; as a rule, active = well fitted curve in the direction sought with a large enough effect; inconclusive = small, poorly fitted or top-dose-only effect, or another doubt; inactive = no such curve, though single readings can be large; an effect the other way counts as inactive or inconclusive. % is scaled to controls: 0 for no effect and ±100 for the full control effect.

SMILES | HCV inh | Vaccinia Venus | VACV mCherry inh | FMDV inh | FBPA Giardia inh | HCMV inh
CN(C)S(=O)(=O)c1cccc(NC(=S)Nc2cccc3cnccc23)c1 | -26% | -16% | ? | ? | 2.5µM* | -72*
Cc1nn(CCC(=O)NC(C)C)c(=O)c2nn(-c3ccccc3)c(C)c12 | . | -10% | -7% | -13% | . | 5
O=C(NCCc1ccc(F)cc1)Nc1ccccc1Cl | -14% | -16% | -12% | 3% | . | -63*
O=C1[C@H]2[C@@H](c3ccccc3)N[C@]3(CCCN(Cc4ccc(F)cc4)C3=O)[C@H]2C(=O)N1Cc1ccccc1 | . | -22% | -7% | 0% | . | 11
O=C(O)c1cccc(Nc2nc(-c3cccnc3)nc3ccccc23)c1 | 18% | -8% | i | -13% | -15% | -30
O=C(Cn1ccc2cc(S(=O)(=O)N3CCCCCC3)ccc21)NCc1cccc(Cl)c1 | . | -12% | -15% | 15% | . | 64
CCn1cc(CNCc2ccc(OCC(O)CN(C)Cc3ccccc3)cc2)cn1 (stereo not given) | 10µM* | -11% | -16% | -14% | 1% | .
Fc1ccc(-c2csc3[n+]2CCS3)cc1 | 11% | . | . | 16% | 2% | -2
O=C(Nc1nc2ccccc2s1)c1ccc(OCC2CCCO2)cc1 (stereo not given) | 7.9µM* | -19% | -6% | -73% | 0% | -88*
CC[C@H](C)[C@@H](NC(=O)O[C@H]1C(=O)c2ccc(OC)cc2O[C@@H]1c1ccc2c(c1)OCO2)C(=O)OC | . | . | . | . | 1% | .
CCCOc1cccc(-c2nn(-c3ccccc3)cc2/C=C(\C#N)C(=O)NCCCn2ccnc2)c1 | ? | -11% | -2% | -9% | 10% | -19
CCc1ccc(C2=C(C)C(N3CCC(C(=O)NCCc4ccco4)CC3)=NS2(=O)=O)cc1 | . | -5%[7.34 µM] | -9%[7.34 µM] | -1% | . | -62*
Cc1[nH]c2ccc(OC(F)(F)F)cc2c1CCNCc1ccc(Cl)cc1 | ? | -22% | -24% | -17% | ? | -99*
CCOC(=O)c1ccc(NC(=O)c2nc[nH]c2C(=O)N[C@@H](C)CO)cc1 | . | -26% | ? | -19% | . | -13
O=C(NCc1cccc(C(F)(F)F)c1)c1csc([C@H]2C[C@H](O)[C@@H](CO)O2)n1 | . | -3% | -1% | -14% | . | -21
Cc1ccc(/C=C/c2nc3ccccc3c(=O)[nH]2)cc1 | 12% | . | . | 16µM* | 0% | 47
Cc1ccc(Nc2c3c(nc4nc(-c5cccs5)nn24)CCCC3)cc1F | . | ? | 11µM* | ? | . | 27
Cc1c(Cl)cccc1NC(=S)NCCc1ccccn1 | -9% | -10% | i | -5% | -26% | -69*
COc1cccc(N2CCN(C(=O)CN3C(=O)NC(C)(c4ccc5ccccc5c4)C3=O)CC2)c1 (stereo not given) | 11µM* | -17% | ? | ? | . | ?
COc1ccccc1CNc1nccn(-c2ccccc2)c1=O | . | -15% | -1% | 27% | . | 55
COc1ccc(C(=O)NNC(=O)CSc2nnc(C)n2C)cc1 | -4% | 0% | i | 12% | 1% | ?
COc1cc(C(=O)NC2CCN(C)CC2)ccc1Nc1ncc2c(n1)N(Cc1ccccc1)CCC(=O)N2C | 29%[8.37 µM] | ? | -18% | 30% | . | -76*
CCCCn1c(N)c(N(CCC(C)C)C(=O)c2cc(Cl)nc3ccccc23)c(=O)[nH]c1=O | -1% | -26% | -12% | -11% | . | -3
CC(C)OC(=O)c1c(-c2ccc(C(C)C)cc2)csc1NC(=O)C1CCCO1 (stereo not given) | -19% | -6% | -11% | ? | -3% | -23
COC(=O)CSc1nnc(-c2cccc(O)c2)o1 | . | -8% | -1% | 5% | . | -65*
SMILES | HCV inh | Vaccinia Venus | VACV mCherry inh | FMDV inh | FBPA Giardia inh | HCMV inh
Cc1ncc(CN2CCCC(C(=O)c3ccc(C(C)(C)C)cc3)C2)s1 (stereo not given) | 11µM* | . | . | ? | 1% | ?
C=CCn1c(=NC(=O)c2cc(-c3cccs3)nc3ccccc23)sc2cc(S(N)(=O)=O)ccc21 | ? | -24% | ? | ? | -3% | -26
COc1ccccc1NC(=S)N(Cc1ccco1)Cc1cc2cc(C)c(C)cc2[nH]c1=O | ? | ? | ? | -16% | -2% | -62*
COc1cc(S(=O)(=O)NCCc2c(C)[nH]c3ccccc23)c(C)cc1C | . | -17% | -4% | 34% | . | -103*
Cn1c(=O)c2sccc2n2c(CCCC(=O)Nc3ccc(Cl)cc3)nnc12 | . | -4% | 2% | ? | . | -29
Cc1cnc(-n2ncc(C(=O)NCc3ccncc3)c2C(C)C)nc1-c1ccc(F)cc1 | . | -17% | -22% | -21% | . | .
COC(=O)c1ccc(CNC(=O)C2CCC(=O)N(CCc3ccccc3)C2)cc1 (stereo not given) | 0% | -22% | -4% | 0% | . | -37
Nc1ccc(N(c2ccccc2)c2ccc(N)cc2)cc1 | 10µM* | 28µM* | ? | ? | -14% | ?
Cc1onc(-c2c(F)cccc2Cl)c1C(=O)Oc1ccccc1 | . | -4% | 20% | -21% | . | -11
O=C1CS/C(=N/N=C2C3CC4CC(C3)CC2C4)N1 | 32% | -2% | -13% | -7% | 10% | ?
CCOC(=O)c1ccc(NS(=O)(=O)c2cc(Br)cc3c2N(C(C)=O)C(C)C3)cc1 (stereo not given) | . | -6% | -7% | 25% | . | -29
COc1ccc(-c2nc3ccccc3c(=O)n2-c2cccnc2)cc1 | 7% | . | . | -20% | 4% | -77*
O=C(O)CCNc1nc(C(F)(F)F)nc2ccccc12 | ? | 2% | -1% | -11% | 5% | -26
COCCn1c(C)cc(C(=O)CSc2nnc(C)s2)c1C | -14% | -2% | -15% | 7.9µM* | -26% | ?
COc1ccc(Nc2nc(-c3cccc(OC)c3O)nc3ccccc23)cc1 | 5.6µM* | . | . | 4% | 0% | ?
Cc1ccc2nc(C)cc(Nc3ccc([N+](=O)[O-])cc3)c2c1 | 3.5µM* | -19% | -23% | -10% | 7% | ?
OCC1(CCc2ccccc2)CCN(Cc2ccccc2Cl)CC1 | 15% | -9% | -5% | -9% | 1% | -13
COc1ccc(O)c(CN2CCC3(CCC(CNC(=O)C4CCCO4)O3)CC2)c1 (stereo not given) | . | 14% | -3% | -8% | . | .
Cc1ccc2nc(-c3ccccc3Cl)cc(C(=O)Nc3cc(C)on3)c2c1 | 13µM* | -12% | . | ? | -9% | -39
COc1cccc(-c2nc(NC(C)(C)C)c3ccccc3n2)c1O | ? | . | . | 25µM* | -11% | 11
N#Cc1nc(-c2cccs2)oc1NCc1ccc(Cl)cc1 | 10µM* | -13% | -26% | 12% | -10% | -33
C=CCn1c(C)cc(C(=O)COC(=O)/C=C/c2cccc(OC)c2)c1C | 13µM* | . | . | -5% | -1% | ?
